High-throughput results as filed in PubChem BioAssay.
DRD3 agonist: D3 dopamine receptor (human) agonism | P35462 | D3R DiscoveRx beta-arrestin cells, luminescence, 90 min | max activation, % | 0.58% of 410,000 active | AID 652048; in the data active = max activation above about 30%
Target sequence (P35462 whole entry, looked up): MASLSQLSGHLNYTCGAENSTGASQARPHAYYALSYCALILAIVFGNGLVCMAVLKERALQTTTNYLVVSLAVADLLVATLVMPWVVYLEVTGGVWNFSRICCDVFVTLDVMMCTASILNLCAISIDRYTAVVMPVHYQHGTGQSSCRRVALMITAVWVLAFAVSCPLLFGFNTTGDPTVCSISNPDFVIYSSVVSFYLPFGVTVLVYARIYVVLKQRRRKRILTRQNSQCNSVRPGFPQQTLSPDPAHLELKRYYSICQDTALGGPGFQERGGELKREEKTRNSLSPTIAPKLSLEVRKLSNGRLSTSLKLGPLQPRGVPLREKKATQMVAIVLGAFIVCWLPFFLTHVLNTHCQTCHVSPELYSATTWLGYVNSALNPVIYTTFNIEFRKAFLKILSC
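Agonist-mode cell screen: cells plated at 1500/well and incubated overnight at 37 °C, then exposed to library compounds for 90 min at 37 °C. Detection reagent was added for 30–60 min at room temperature, and luminescence was read.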
MCF10A rerep: DNA re-replication induction in MCF 10a cells; MCF 10A DNA re-replication, Hoechst nuclear intensity, 48 h; Potency, µM (series often up to 46.1 µM), actives largely listed as activators; 2.9% of 350,000 active; AID 624296; also: nearly all actives have a fitted effect of over 50% in size
KB-3-1 cytotox: KB-3-1 parental cell cytotoxicity; KB-3-1 viability, CellTiter-Glo ATP luminescence, 72 h; Potency, µM (titrated, usually from 46.1 µM), usual class: cytotoxic; 1.4% of 400,000 active; AID 1347075; also: nearly all actives have a fitted effect of over 60% in size
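Parental KB-3-1 adenocarcinoma cells in phenol-red-free DMEM with 10% FBS were pin-treated with compounds at several concentrations, incubated 72 h at 37 °C, and viability read by CellTiter-Glo luminescence; concentration-effect curves were fitted after normalization.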
D3 antag: D3 dopamine receptor (human) antagonism; 2.5% of 360,000 active; D3R cells, DiscoveRx beta-arrestin luminescence, antagonist mode; active compounds read low; AID 652054; max response, negative = inhibition, %; in the data active = max response below about -50%; inconclusive = no clear call, values can overlap the other calls
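Cells expressing the human receptor were seeded at 1500 cells/well, incubated overnight at 37 degrees C in 5% CO2, then exposed to library compounds with dopamine controls for 90 minutes at 37 degrees C before luminescent detection.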
SW480 rereplic: induces DNA re-replication in SW480 colon adenocarcinoma cells; AID 624297; SW480 DNA re-replication, Hoechst DNA content imaging, 48 h; 1.8% of 340,000 active; Potency, µM (series often up to 46.1 µM), most hits filed as activators; also: nearly all actives have a fitted effect of over 55% in size
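DNA re-replication was detected as more nuclei of elevated Hoechst intensity after 48 hr exposure to compound (23 nL pinned per well of 250 cells).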
KB-V1 cytotox: KB-V1 MDR subline cytotoxicity; Potency, µM (highest dose often 46.1 µM), hits mostly cytotoxic; AID 1347076; KB-V1 MDR cells viability, CellTiter-Glo, 72 h; 3.4% of 400,000 active; also: nearly all actives have a fitted effect of over 60% in size
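Compound-treated KB-V1 multidrug-resistant cells, 72 h, 37 degrees C; viability by CellTiter-Glo. Fitted qHTS curves give the values.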
A number is an active result; i = inactive; ? = inconclusive; nt = not tested or not shown. Shown are actives, neighbours in structure and some others; about 8.9% of the full set was active somewhere. Unless noted, calls follow the shape of the dose curve; as a rule, active = well fitted curve in the direction sought with a large enough effect; inconclusive = small, poorly fitted or top-dose-only effect, or another doubt; inactive = no such curve, though single readings can be large; an effect the other way counts as inactive or inconclusive.

SMILES | DRD3 agonist | MCF10A rerep | KB-3-1 cytotox | D3 antag | SW480 rereplic | KB-V1 cytotox
NNC(=O)c1[nH]c2ccc(Cl)cc2c1-c1ccccc1 | i | 9.2µM | ? | i | ? | ?
O=C(NCC1CCCCC1)c1cc2ccccc2cc1O | i | 18µM | ? | i | ? | i
COC(=O)c1sccc1-c1ccc(C(=O)Nc2ccccc2)o1 | i | i | ? | i | i | 13µM
c1ccc(CCCNc2ncnc3nc[nH]c23)cc1 | i | i | ? | i | i | i
CN(C)CC1CC/C(=C\c2ccc(O)cc2)C1=O (stereo not drawn) | i | 3.3µM | ? | -61 | 10µM | ?
COc1cccc(Cn2c(NCC(C)C)nc3c2c(=O)n(C)c(=O)n3C)c1 | i | ? | i | i | i | 3.3µM
Cc1nc(SCC(=O)Nc2ccccc2)c2oc3ccccc3c2n1 | i | 12µM | i | ? | i | i
CC(=O)Nc1cccc(NC(=O)CSc2cn(CC(=O)N3CCCCCC3)c3ccccc23)c1 | i | nt | nt | nt | nt | nt
CCN(CC)CCCNC(=O)c1cc2nc(-c3ccccc3)cc(C(F)(F)F)n2n1 | i | 1µM | i | i | i | i
COc1cc(C(=O)Nc2ccc3oc(-c4ccccc4)nc3c2)cc(OC)c1OC | i | nt | i | nt | nt | 8.2µM
CCc1ccccc1NC(=O)CN(c1ccc(OC)cc1OC)S(=O)(=O)c1ccccc1 | i | ? | ? | i | i | i
Cc1cc(NC(=O)c2ccc(Cl)cc2)no1 | i | i | i | i | i | i
O=C(c1ccccc1-c1nc(-c2ccc(F)cc2)no1)N1CCCC1 | i | i | i | i | i | ?
CCn1c(CNc2nc3ccccc3n2C(C)C)nc2ccccc21 | i | i | i | -59 | i | 12µM
c1ccc(CN2CCN(c3ncccn3)CC2)cc1 | i | ? | i | i | i | i
CN1CCN(CCCC(=O)c2ccc(F)cc2)CC1 | i | i | i | -60 | i | i
CC(OC(=O)c1cccc(S(=O)(=O)Nc2cccc(C(F)(F)F)c2)c1)C(=O)Nc1ccc2c(c1)OCCO2 (stereo not drawn) | i | ? | ? | i | i | 15µM
CCCCOC(=O)Nc1cc(Cl)ccc1C | i | i | i | i | i | i
COC(=O)c1sccc1N/N=C/c1ccc(OC)c(OC)c1OC | i | 23µM | i | i | i | ?
CCOc1cc(C(=O)Nc2ccc3c4c(cccc24)C(=O)N3CC)cc(OCC)c1OCC | i | i | i | i | i | 9.2µM
Cc1ccc2nc(Nc3ccc4[nH]c(=O)[nH]c4c3)c(-n3nc(C)cc3C)nc2c1 | 69 | i | i | i | i | i
COCCNC(=O)c1c(NC(=O)c2cc(=O)c3cc(Cl)ccc3o2)sc2c1CCCC2 | i | nt | nt | nt | nt | nt
COc1ccc(/C=C2\CCCC3C2=NN(C(=O)c2scnc2C)C3c2ccc(OC)c(OC)c2)cc1OC (stereo not drawn) | 71.6 | i | i | i | i | i
CCCn1c2ccc(C)cc2c2nnc(SCCN3CCCCC3)nc21 | i | ? | i | i | ? | i
COc1cc(NCCCCCCCN)c2ncccc2c1 | i | ? | i | i | ? | i
SMILES | DRD3 agonist | MCF10A rerep | KB-3-1 cytotox | D3 antag | SW480 rereplic | KB-V1 cytotox
CCS(=O)(=O)Nc1ccc(-c2nc3cccnc3s2)cc1 | i | i | i | i | i | i
CCC(=O)Nc1cccc(-c2nnc(-c3ccccc3)o2)c1 | i | i | i | i | i | i
COc1ccc(S(=O)(=O)NCCc2sc(-c3ccccc3)nc2C)cc1OC | i | nt | i | nt | nt | ?
CC1CCN(CCCNC(=O)COc2cc(=O)n(C)c3ccccc23)CC1 | i | i | i | -75 | i | i
O=C(NCCCN1CCN(c2ccc(F)cc2)CC1)c1cnn(-c2ccc(F)cc2)c1-n1cccc1 | i | nt | ? | nt | nt | 18µM
CC1([N+](=O)[O-])COC2(OC1)C(=O)Nc1ccccc12 (stereo not drawn) | i | i | i | i | i | i
O=C1C(Cl)=C(Nc2ccccc2)C(=O)c2ccccc21 | i | 4.1µM | ? | -74 | ? | ?
C#CCN1C=C(C(=O)OCC)C(C)NS1(=O)=O (stereo not drawn) | i | i | i | i | i | i
Cc1cccc(OC(=O)c2cc(-c3ccc4c(c3)OCCO4)on2)c1C | i | nt | i | nt | nt | i
O=C(N/N=C/c1c(O)n(Cc2ccccc2)c(=O)c2ccccc12)c1cccnc1 | i | ? | 18µM | i | i | ?
Cc1ccccc1NC(=O)CSc1nc2cc3c(cc2cc1C)CCC3 | i | ? | ? | ? | 6.51µM | i
COc1ccc(CCNC(=O)C2CCCN(Cc3nc(-c4ccccc4C)oc3C)C2)cc1OC (stereo not drawn) | i | i | i | i | i | 16µM
COc1cc(C2c3c(oc4ccccc4c3=O)C(=O)N2Cc2ccc(C)cc2)ccc1O (stereo not drawn) | i | nt | i | nt | nt | ?
CCN1CCN(C2=C(NS(=O)(=O)c3ccc(C)cc3)C(=O)c3ccccc3C2=O)CC1 | i | i | ? | i | 21µM | ?
Cn1c(O)c(N=NC(N)=S)c2ccccc21 | i | i | nt | nt | i | nt
CCN(CCCNC(=O)c1cc2c(-c3cccc(OC)c3)nn(C)c2s1)Cc1ccccc1 | i | ? | i | -54 | ? | i
C#CCN1C=C(C(=O)OCC)C(C)N(Cc2ccccc2I)S1(=O)=O (stereo not drawn) | i | 23µM | i | i | 1.3µM | i
COc1ccc(C(CNC(=O)c2cccc(S(=O)(=O)Nc3ccc(C)cc3)c2)N2CCOCC2)cc1 (stereo not drawn) | i | i | ? | i | i | ?
CN(c1ccc(C(=O)N2CCOCC2)cc1[N+](=O)[O-])C1CCCCC1 | i | i | i | -60 | i | 23µM
Cc1cc(C)c2c(=O)n(CC(=O)NC3CCCC3)sc2n1 | i | 21µM | ? | i | i | i
O=C(N/N=C/c1ccccc1[N+](=O)[O-])c1cccs1 | i | i | i | i | i | i
CCCCC(NC(=O)Cc1c(C)c2cc3c(-c4ccccc4)coc3c(C)c2oc1=O)C(=O)O (stereo not drawn) | i | 20.6µM | i | i | i | ?
CCOc1ccc2nc(Cl)c(C3CC(c4ccco4)=NN3S(C)(=O)=O)cc2c1 (stereo not drawn) | i | i | i | i | i | ?
COc1ccc(Cc2[nH]n3c(=O)cc(C(C)C)nc3c2-c2ccccc2)cc1 | i | 2.6µM | 10µM | i | 10µM | i
COC(=O)c1ccc(C(=O)OC)c(NC(=O)N2CC3CCCN3c3ccccc32)c1 (stereo not drawn) | i | nt | i | nt | nt | i
COc1ccc(-n2c(SCC(=O)NC3CCCCC3)nc3ccsc3c2=O)cc1 | i | i | i | i | i | 2.1µM
Cc1cc(C)c2c(c1)/C(=c1/sc3n(c1=O)CN(c1ccccc1)CN=3)C(=O)N2 | i | i | ? | i | i | 16µM
CCCN(CCC)C(=O)CSc1nc2n[nH]c(C)c2c(=N)n1-c1ccc(OC)cc1 | i | ? | ? | i | i | ?
